Reference: PubChem BioAssay (NCI)
About 79,000 compounds went through this panel and 15% of them were active in at least one assay; those are over-represented in the sample as a whole. Unmarked numbers belong to inactive results. Rule as the data show it: active = growth inhibition above about 70%; inactive = the rest.

Assay: NCI Yeast Anticancer Drug Screen. Data for the mlh1 rad18 strain (AID 175)
Settings: S. cerevisiae mlh1 rad18 strain growth inhibition; at 50.0 µM; hits give high values
Procedure, shortened: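 Cells of a genetically altered yeast strain, deficient in DNA damage repair, were treated with compound. Their growth was then compared with that of vehicle-treated cultures to give inhibition.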

Compound	growth inhibition
COc1ccc(N=Nc2c(C)nn(C(=O)c3ccncc3)c2C)cc1	-10.1%
O=C(O)c1cc(=O)[nH]c2ccccc12	14.9%
Cc1ccc(S(=O)(=O)NC(Cc2ccccc2)C(=O)NCc2cccnc2)cc1 (stereo unspecified)	4.65%
CCCCCCCCCCCCCCCCCCOCCCCCC	-7.55%
CN(C)NC(=O)Nc1cccc2ccccc12	-20.4%
N#C/C(=C/N1CCNC1=S)C(N)=O	12.4%
COC(=O)Cc1nn2c(nc1=O)sc1ccc3ccccc3c12	-17.2%
CC(=O)OCC(=O)c1ccccc1	-13.6%
O=C1C2C=CC(n3[nH]c(=O)n(Cc4ccccc4)c3=O)CC2C(=O)N1c1ccc(Br)cc1 (stereo unspecified)	2%
COc1ccc(/C=N/NC(=O)c2ccccc2OC)cc1	36.1%
CNc1ccc2c(c1)C(=O)c1ccccc1-2	-11.4%
